This note sets out measurements from PubChem BioAssay (EPA / NIEHS).

Active and inactive are the calls of the source. The calls were made as follows: active = hit-call score of the fitted dose curve at least 0.9, where 1 is the maximum; inactive = score below 0.9.

This assay can be described thus: ATG_M_19_CIS: Attagene CIS-FACTORIAL HepG2 Assay for M19 Transcription Factor (Internal Marker) (AID 2282939). As to conditions: HepG2 Attagene CIS-FACTORIAL M19 internal marker reporter; actives raise or lower the signal. The protocol:
ATG_CIS is a cell-based, multiplexed-readout assay that uses HepG2, a human liver cell line, with measurements taken at 24 hours after chemical dosing in a 24-well plate.ATG_M_19_CIS is one of 52 assay component(s) measured or calculated from the ATG_CIS assay. It is designed to make measurements of mRNA induction, a form of inducible reporter, as detected with fluorescence intensity signals by Reverse transcription polymerase chain reaction (RT-PCR) and Capillary electrophoresis technology.Data from the assay component ATG_M_19_CIS was analyzed into 1 assay endpoint. This assay endpoint, ATG_M_19_CIS, was analyzed with bidirectional fitting relative to DMSO as the negative control and baseline of activity. Using a type of inducible reporter, measures of mRNA for gain or loss-of-signal activity can be used to understand the background control at the transcription factor-level as they relate to the gene . Furthermore, this assay endpoint can be referred to as a secondary readout, because this assay has produced multiple assay endpoints where this one serves a background control function. To generalize the intended target to other relatable targets, this assay endpoint is annotated to the background measurement intended target family, where the subfamily is internal marker.
Human liver HepG2 cells are transiently transfected with multiple reporter transcription units (MRTUs) in 6-well plates using FuGene 6 reagent (Roche; 3 ml FuGene/1 mg DNA). The MRTU constructs are regulated by a cis-regulating element (promoter). […] A major difference between the CIS and TRANS system is that in CIS activities of endogenous TFs are measured, whereas the TRANS assay evaluates changes in activities of exogenous, chimeric NR-Gal4 proteins. […] At the end of 24 hour incubation, total RNA was isolated using TriZol reagent (Invitrogen). The isolated RNA is then reverse-transcribed using oligo(dT) primer and Mo-MLV reverse transcriptase (Invitrogen) with DNAse I (Ambion) treatment for 30 min. The one-tenth of the produced cDNA was amplified by PCR using Taq DNA polymerase (Invitrogen) and two reporter sequence-specific primers. The PCR products were fluorescently labeled by primer extension with 6-arboxyfluorescein (6-FAM) 5'-labeled reporter sequence-specific primer (2 min at 95 C, 20 s at 68 C and 10 min at 72 C) and these products were digested with 5U of HpaI (New England Biolabs) for 2h at 37 C. The fragments were purified using Qiaquick PCR columns (Qiagen), analyzed on an ABI 3130xL genetic analyzer (Applied Biosystems) with peak positions identified by using a set of X-rhodamine (ROX)-labeled MapMarker1000 molecular weight standards (BioVentures). The raw capillary electrophoresis data was processed using Attagraph software (Attagene).
For the compound `CC(C)C[C@H](NC(=O)OCC1c2ccccc2-c2ccccc21)C(=O)O`, the compound was classed as inactive.

As to `CCCCCC(C)=O`, the call was inactive.

In the case of `CC1(C)O[C@@H]2C[C@H]3[C@@H]4CCC5=CC(=O)C=C[C@]5(C)[C@@]4(F)[C@@H](O)C[C@]3(C)[C@]2(C(=O)CO)O1`, the compound was called inactive.

With `O=C1NC2NC(=O)NC2N1` (stereo not given), the result was inactive.

With `CCOc1ccc(NC(=O)CC(C)=O)cc1`, the compound was classed as inactive.

Turning to `C=C(C)C(=O)OCC(CC)(COC(=O)C(=C)C)COC(=O)C(=C)C`, the outcome was inactive.

As for `COc1cc([C@@H]2c3cc4c(cc3[C@@H](O[C@@H]3O[C@@H]5CO[C@@H](C)O[C@H]5[C@H](O)[C@H]3O)[C@H]3COC(=O)[C@H]23)OCO4)cc(OC)c1O`, the result was inactive.

As to `O=C(O)CCCCCCCCC(=O)O`, the result was inactive.

As for `CCCCCCCCCCCCN1CCCCCC1=O`, the outcome was inactive.

Turning to `C=C(C)C1CC=C(C)C(=O)C1` (stereo not given), the result was inactive.

`CCCCCCCCSCCO`: the outcome was inactive.

In the case of `CC(C)(C)OC(=O)c1ccc(O)cc1`, the call was inactive.

With `CC(C)CCCCCCc1ccc(OCCOCCO)cc1`, the call was inactive.

Turning to `CCCCCCC(CO)CCCC` (stereo not given), the compound was called inactive.

With `Cc1ncc[nH]1`, the compound was classed as inactive.

For the compound `CCCCCCC(O)CCCCCCCCCCC(=O)O` (stereo not given), the compound was called inactive.

With `CCCCCCCCCCCC(=O)OC[C@@H](O)[C@H]1OC[C@H](O)[C@H]1O`, the outcome was inactive.

Take `NCC1CCCC(CN)C1` (stereo not given): the call was inactive.

As to `c1ccc2[nH]cnc2c1`, the compound was classed as inactive.

Turning to `Cc1cc(C)nc(NS(=O)(=O)c2ccc(N)cc2)n1`, the compound was called inactive.

With `CCCCCCCCCCCCS(=O)(=O)Cl`, the result was inactive.

Take `[O-]n1ccccc1=S.[O-]n1ccccc1=S.[Zn+2]`: the result was inactive.

Regarding `COc1ccc(N)c([N+](=O)[O-])c1`, the result was inactive.

`CC(C)(C)CC(C)(C)c1ccc(OCCOCC[N+](C)(C)Cc2ccccc2)cc1`: the compound was classed as inactive.

Turning to `C=C(CC(=O)O)C(=O)O`, the outcome was inactive.

As for `Cc1ncc([N+](=O)[O-])n1CCO`, the compound was classed as inactive.

For the compound `O=C(CC(=O)c1ccccc1)c1ccccc1`, the compound was classed as inactive.

In the case of `CCC(Cl)C(Cl)C(Cl)CC(Cl)C(Cl)C(C)Cl` (stereo not given), the compound was called inactive.

Regarding `Nc1ccn([C@H]2CS[C@@H](CO)O2)c(=O)n1`, the compound was classed as inactive.

Consider `CC1=C(Br)C(=O)C(Br)=C/C1=C(/c1ccccc1S(=O)(=O)O)c1cc(Br)c(O)c(Br)c1C`, for which the call was inactive.

Turning to `O=C(CS)OCCOC(=O)CS`, the compound was called inactive.

`CC1(C)C2=CCCC(C)(C)[C@]23CC[C@H]1C3`: the call was inactive.

For the compound `C=C(C)C(=O)OCCOCCOCCOC(=O)C(=C)C`, the compound was called inactive.

As to `FC(F)(F)COCC(F)(F)F`, the result was inactive.

As for `CS(=O)(=O)OCCCCOS(C)(=O)=O`, the outcome was inactive.

Consider `CCc1ccc(O)cc1`, for which the call was inactive.

Take `CCCC(C)C(O)CC` (stereo not given): the outcome was inactive.

Regarding `COc1ccc(COC(C)=O)cc1`, the outcome was inactive.

Regarding `COC(C)(C)CC(C)=O`, the result was inactive.

Regarding `O=C(Nc1ccc([N+](=O)[O-])cc1)Nc1ccc([N+](=O)[O-])cc1` (tested in a mixture with another compound), the outcome was inactive.
